We go through 39 molecules from PubChem BioAssay (NCATS).

Results filed as inconclusive are left out. Calls of active or inactive are those of the source. Calls come from the whole dose curve; as a rule, active = well fitted inhibition curve with a large enough effect; inconclusive = small, poorly fitted or top-dose-only effect; inactive = flat fitted curve, though single readings scatter.
Potency is the fitted concentration of half-maximal effect.

The subject of the experiment is CP237. Nature of the experiment: qHTS profiling for inhibitors of Plasmodium falciparum proliferation (AID 504749).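 For activity, negative = inhibition: 0% = DMSO vehicle and full inhibition = artemisinin control.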 Note: nearly all actives have a fitted effect of over 60% in size. The following applies: P. falciparum in erythrocytes, SYBR Green DNA, 72 h; series mostly up to 28.7 µM; activity, negative = inhibition: at the top concentration. In outline: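 Infected RBCs, 0.3% parasitemia/2.5% Hct final; cpd 72 h, 37 C, 5% CO2; lysis buffer with saponin/triton/SYBR Green I, o/n RT dark; FI 485/535; norm. to artemisinin (0.29 uM) and DMSO.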
(In general: In qHTS, concentration-response curves come from the screen itself.)
Take `Cc1ccc(C(C)(C)c2ccc(C)cc2)cc1`: the “activity, negative = inhibition” value is 2.5% (inactive). For the molecule `N[C@H](CC(=O)O)C(=O)O`, the “activity, negative = inhibition” value was 2.11% (inactive).

Regarding `O=C(O)COc1ccc(CCNS(=O)(=O)c2ccccc2)s1`, the “activity, negative = inhibition” value is 0.507% (inactive).

With `O=S(=O)(O)CCCS(=O)(=O)O`, the “activity, negative = inhibition” value was 2.24% (inactive). Still for that read-out and setting: then `COC(=O)c1ccccc1O`, with 3.46% (inactive). As for `CC1(O)CCC(C(C)(C)O)CC1` (centres undefined), the “activity, negative = inhibition” value is -0.46% (inactive). Consider `COc1ccc(/C=C/C(=O)O)cc1`, for which the “activity, negative = inhibition” value was -2.48% (inactive). Consider `CC(=O)Nc1c(I)c(C(=O)O)c(I)c(N(C)C(C)=O)c1I`, for which the “activity, negative = inhibition” value was -5.56% (inactive). Take `Nc1ncnc2c1ncn2[C@H]1CC[C@@H](CO)O1`: the “activity, negative = inhibition” value was 9.28% (inactive). Consider `COC(=O)C(CN)c1c[nH]c2ccc(OC)cc12` (centres undefined), for which the “activity, negative = inhibition” value was 0.0936% (inactive). For the molecule `CC/C(=C(/CC)c1ccc(OP(=O)(O)O)cc1)c1ccc(OP(=O)(O)O)cc1`, the “activity, negative = inhibition” value is 1.11% (inactive).

Regarding `CN1c2c(nc(N)[nH]c2=O)NCC1CNc1ccc(C(=O)NC(CCC(=O)O)C(=O)O)cc1` (centres undefined), the “activity, negative = inhibition” value was 2.45% (inactive). Take `CC(C)(CO)[C@@H](O)C(=O)NCCC(=O)NCCSSCCNC(=O)CCNC(=O)[C@H](O)C(C)(C)CO`: the “activity, negative = inhibition” value is 5.76% (inactive). As to `CCCC(=O)O`, the “activity, negative = inhibition” value is -2.64% (inactive). As to `CCSc1ccc2c(c1)N(CCCN1CCN(C)CC1)c1ccccc1S2`, the “activity, negative = inhibition” value was -9.16% [at 12.8 µM] (inactive).

For the molecule `CC1=CC(=C(c2ccc(N)cc2)c2ccc(N)cc2)C=CC1=N`, the Potency was 3.16 µM (active). With `CC1=CC(=O)NS(=O)(=O)O1`, the “activity, negative = inhibition” value was 1.06% (inactive).

As for `CC1CCCCN1CCCOC(=O)c1ccccc1` (centres undefined), the “activity, negative = inhibition” value was -10.8% (inactive). Take `COC(=O)CC[C@H](N)C(=O)O`: the “activity, negative = inhibition” value is 8.01% (inactive).

Consider `C[C@H](CCC(=O)O)[C@H]1CC[C@H]2[C@@H]3CC[C@@H]4C[C@H](O)CC[C@]4(C)[C@H]3C[C@H](O)[C@]12C`, for which the “activity, negative = inhibition” value was 0.373% (inactive). For the molecule `CO`, the “activity, negative = inhibition” value is 8.62% (inactive). `C=CCN1CCCC1CNC(=O)c1cc(S(N)(=O)=O)cc(OC)c1OC` (centres undefined): the “activity, negative = inhibition” value is -2% (inactive). Still for that read-out and setting: as for `CC/C=C\C/C=C\C/C=C\C/C=C\C/C=C\C/C=C\CCC(=O)O`, the figure is -13.2% (inactive).

Regarding `COc1cc2c(cc1OC)[C@@H](Cc1cc(OC)c(OC)c(OC)c1)[N+](C)(CCCOC(=O)CC/C=C/CCC(=O)OCCC[N+]1(C)CCc3cc(OC)c(OC)cc3[C@H]1Cc1cc(OC)c(OC)c(OC)c1)CC2` (some centres undefined), the “activity, negative = inhibition” value is 10.6% (inactive).

Take `CCCOC(=O)c1ccccc1O`: the “activity, negative = inhibition” value is -19.7% (inactive).

Regarding `CC/C=C\C/C=C\C/C=C\CCCCCCCC(=O)O`, the “activity, negative = inhibition” value was 4.83% (inactive). Take `NC(=O)[C@H]1O[C@@H](O)[C@H](O)[C@@H](O)[C@@H]1O`: the “activity, negative = inhibition” value is 9.04% (inactive). Take `CCCCCCCCCCCCOCCCN`: the “activity, negative = inhibition” value was -1.69% (inactive). For the molecule `CC(C)(C)c1ccc2c(S(=O)(=O)O)c(C(C)(C)C)ccc2c1`, the “activity, negative = inhibition” value was 1.11% (inactive). In the case of `COC(=O)CCC[N+](C)(C)C`, the “activity, negative = inhibition” value was 1.38% (inactive). With `CNC(=O)OCc1cccc(COC(=O)NC)n1`, the “activity, negative = inhibition” value is 9.33% (inactive). Turning to `O=C(NCCNCC(O)COc1ccc(O)cc1)N1CCOCC1` (centres undefined), the “activity, negative = inhibition” value was -4.46% (inactive). Same read-out and setting: as for `OC[C@H]1O[C@@H]2O[C@H]3[C@H](O)[C@@H](O)[C@@H](O[C@H]4[C@H](O)[C@@H](O)[C@@H](O[C@H]5[C@H](O)[C@@H](O)[C@@H](O[C@H]6[C@H](O)[C@@H](O)[C@@H](O[C@H]7[C@H](O)[C@@H](O)[C@@H](O[C@H]1[C@H](O)[C@H]2O)O[C@@H]7CO)O[C@@H]6CO)O[C@@H]5CO)O[C@@H]4CO)O[C@@H]3CO`, the figure is 6.94% (inactive). On the same count and under the same terms, then `CCCCCCCCCCCCCCCCCCCCCC(=O)Nc1ccn([C@@H]2O[C@H](CO)[C@@H](O)[C@@H]2O)c(=O)n1`, with -0.697% (inactive). On to `CCCCCCCCCCCCCCCCCC[N+](C)(C)CCC[Si](OC)(OC)OC`, for which the “activity, negative = inhibition” value is 0.599% (inactive).

On to `OB(O)O`, for which the “activity, negative = inhibition” value was 2.1% (inactive).

As for `CCOc1ccc(NC(=S)Nc2ccc(OCC)cc2)cc1`, the “activity, negative = inhibition” value was 0.58% (inactive).

In the case of `CC(C)c1nc(N(C)S(C)(=O)=O)nc(-c2ccc(F)cc2)c1/C=C/C(O)CC(O)CC(=O)O` (centres undefined), the “activity, negative = inhibition” value was 2.18% (inactive). The same measure, in the same setting: then `O=C(/C=C/c1cccc(F)c1)NC1CC1`, with 2.87% (inactive).
